# High-throughput results deposited in PubChem by The Scripps Research Institute Molecular Screening Center.
# hgDAF12 agonist – hgDAF-12 agonism, primary luciferase screen. HEK293 GAL4-hgDAF12 UAS-luciferase reporter, agonist luminescence; normalized to butyrate control. 370,000 tested, 1.8% active. activation, % at 6.8 µM;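 active = activation above a cutoff set at the mean of all screened compounds plus 3 SD, cut at about 10% in these data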;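 also: 0% = DMSO wells and 100% = sodium butyrate wells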
# DAX1 inh-1 – inhibits human nuclear receptor DAX1 | HEK293 Gal4-DAX1 luciferase reporter, luminescence | 340,000 tested, 0.99% active | inhibition, % at 6.75 µM | AID 504766 | P51843;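 active = inhibition above the mean over all tested compounds plus 3 SD, cut at about 4.2% in these data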;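 also: 0% = DAX1-transfected cells with DMSO and 100% = empty-vector control cells with DMSO; inhibition shows as a rise in luminescence from relieved DAX1 repression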
# Target sequence (P51843 207-470 limits assumed): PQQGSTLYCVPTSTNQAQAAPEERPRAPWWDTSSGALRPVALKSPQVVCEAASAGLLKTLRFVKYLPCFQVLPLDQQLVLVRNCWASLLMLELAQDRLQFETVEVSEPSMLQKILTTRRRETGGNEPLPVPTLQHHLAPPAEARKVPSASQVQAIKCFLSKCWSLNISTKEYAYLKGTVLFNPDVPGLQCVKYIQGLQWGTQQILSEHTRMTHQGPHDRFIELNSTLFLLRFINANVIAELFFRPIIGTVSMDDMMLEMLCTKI
# DAX1 inh-2 – DAX1 (NR0B1) inhibition, primary screen. inhibition, % at 6.8 µM. HEK293T StAR-luciferase reporter, SF-1/DAX-1 repression relief. 370,000 tested, 1.1% active;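 active = inhibition above the mean over all tested compounds plus 3 SD, cut at about 3.6% in these data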;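 also: 0% = DAX-1 cells with DMSO and 100% = cells lacking DAX-1 with DMSO; higher inhibition means more luminescence from relief of DAX-1 repression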
# ssDAF-12 act – activators of S. stercoralis DAF-12 nuclear receptor | HEK293 ssDAF-12/GRIP1 lit1-tk-luc reporter, luminescence; % of 3 µM dafachronic acid response | activation, % at 6.8 µM | 370,000 tested, 1% active | AID 652126;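 active = activation above the mean over all tested compounds plus 3 SD, cut at about 0.9% in these data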;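 also: 0% = DMSO-only wells and 100% = 3 µM delta7-dafachronic acid wells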
# SMARCA2 activ – increases SMARCA2 function in MMTV reporter cells | MG213 cells, MMTV-luciferase reporter, dexamethasone, overnight | 370,000 tested, 1% active | activation, % at 9.1 µM; in the data active = activation above about 7.8%;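 also: 0% = vehicle wells and 100% = reference activator wells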
# hcDAF-12 act – activators of H. contortus DAF-12 nuclear receptor. HEK293 hcDAF-12 lit1-tk-luc reporter, luminescence; 0% DMSO, 100% Δ7-dafachronic acid. activation, % at 6.8 µM. 370,000 tested, 1.4% active. AID 652067;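 active = activation above the mean of all tested compounds plus 3 SD, cut at about 5.5% in these data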;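 also: 100% = response to 3 µM Δ7-dafachronic acid high control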
# Starred values were filed as active, the others as inactive; x = not tested or not shown. The list is not random: actives were taken first. Their share in the collection is about 4.8%.
SMILES,hgDAF12 agonist,DAX1 inh-1,DAX1 inh-2,ssDAF-12 act,SMARCA2 activ,hcDAF-12 act
Cc1cc(Cl)ccc1OCC(=O)NCCOc1nc(N2CCCCC2)nc(N2CCOCC2)n1,2,0,0,-1,0,-2
O=C(O)C1C2C=CC(C3CC23)C1C(=O)O (centres undefined),-2,0,0,0,4,-2
N/C(=N\OC(=O)c1cccc2ccccc12)c1cccc([N+](=O)[O-])c1,-1,1,1,-1,-1,0
Cc1ccc(S(=O)(=O)[N-]c2nc3ccccc3nc2-n2cc[n+](Cc3ccccc3)c2)cc1,3,1,1,-2,3,0
c1ccc2c(c1)cnc1ccccc12,-1,0,0,-1,2,0
Cc1cccc(Cc2nnc(CCC(=O)N(C)CCc3ccccc3)o2)c1,12*,2,2,-1,5,4
COc1ccccc1C(=O)NNC(=O)CCC(=O)NCc1ccccc1,2,1,0,0,1,5.7*
Cc1csc(Nc2ccc(C(=O)O)cc2)n1,0,2,0,-1,-1,0
CCCCC[C@H](C)N1C[C@@H](COCc2ccccc2)Oc2cc(N3CCC[C@H]3COC)ccc2S1(=O)=O,2,x,0,0,4,0
CCOc1ccccc1C(=O)Nc1ccc(S(=O)(=O)Nc2nccc(C)n2)cc1,-2,0,0,0,2,6.2*
CSCCC(NC(=O)c1ccc(Cl)cc1)C(=O)OCC(C)=O (centres undefined),0,5.6*,1,-2,-1,1
COc1cccc(-n2c(Cc3cc(=O)[nH]c(=O)[nH]3)nnc2SCC(=O)N2CCCCCC2)c1,-3,3,0,0,7,6.3*
Cn1cnnc1SCC(=O)NCc1ccccc1,12*,0,1,-2,1,1
CCOc1cccc(C(=O)NC2=NCCS2)c1,9,8.1*,2,1,5,4
C/C(CC(=O)Nc1ccccn1)=N\NC(=O)c1ccc(C)cc1,3,0,1,-1,0,0
CCn1c(SCC(=O)NNC(=S)Nc2ccc(C)cc2)nnc1-c1ccc(Cl)cc1,-2,-1,-1,-1,-2,0
O=C(c1cc(-c2ccc(Cl)cc2Cl)on1)N1CCCC1,10,0,3,0,0,4
O=C(CCC(=O)N1CCOc2ccc(Cl)cc21)N1CCN(c2ccccn2)CC1,-5,-1,-1,-1,-2,-2
O=C(Nc1c(C(=O)O)[nH]c2ccccc12)NC1CCCCC1,6,1,-1,1.2*,3,3
C[C@@H]1CCCCO[C@@H](CN(C)Cc2ccncc2)[C@@H](C)CN([C@H](C)CO)C(=O)c2cc(NC(=O)c3ccccc3)ccc2O1,-1,4.8*,0,-1,2,-2
CCC1CCCCN1C(=O)CSc1nnc(-c2ccco2)o1 (centres undefined),7,2,2,1.0*,5,4
CC(C)COc1cccc(C(=O)Nc2ccc(S(=O)(=O)N3CCOCC3)cc2)c1,1,-1,0,-2,-3,-2
COC(=O)[C@]12C=CCN1[C@H](c1ccc(OC)c(OC)c1)c1c(c3ccccc3n1S(=O)(=O)c1ccc(C)cc1)C2,2,x,1,3.8*,-2,1
O=C(NNC(=O)c1cc(Cl)nc2ccccc12)c1ccccc1F,-1,-2,1,1.1*,-3,2
Cc1nc2c(OCc3ccc(OC(F)F)cc3)cccn2c1N(C)C(=O)CCC1CCCC1,-5,x,-3,-2,-6,-3
SMILES,hgDAF12 agonist,DAX1 inh-1,DAX1 inh-2,ssDAF-12 act,SMARCA2 activ,hcDAF-12 act
Cc1ccc(CONC(=O)c2cccc([N+](=O)[O-])c2)cc1,3,4.7*,-1,-2,-1,-1
COC(=O)C1=C(C)OC(N)=C(C#N)C1c1ccccc1 (centres undefined),0,-1,0,-1,1,-1
Oc1ccc(-c2csc(Nc3cccc4ccccc34)n2)cc1O,4,2,0,2.1*,-1,1
CC(=O)C(C(c1ccccc1)N1CCCc2ccccc21)N1CCOCC1 (centres undefined),0,0,0,1.1*,3,3
Cc1cccc(-n2c(SCC(=O)N(C)C3CCS(=O)(=O)C3)nc3ccccc3c2=O)c1C (centres undefined),-4,-1,-2,-1,0,0
CC(NC(=O)CCN1C(=O)c2ccccc2C1=O)c1ccccc1 (centres undefined),0,4.5*,0,-1,4,2
Cc1nn(C)c(=O)n1-c1ccc(Oc2ccccc2)cc1,-1,1,-1,-2,-1,-2
N#CCSc1ccccc1NC(=O)CN1C(=O)C2CC=CCC2C1=O (centres undefined),5,1,-5,2.3*,0,4
COCCOC1CCN(C(=O)C2CCC(=O)N(CCc3cccc(F)c3)C2)CC1 (centres undefined),2,0,1,-1,-1,-1
COc1ccc2nc(C)cc(SCC(NC(C)=O)C(=O)OC(C)C)c2c1 (centres undefined),0,4.6*,0,-1,2,-1
CN(C)C(=S)Nc1ccc(Cl)cc1,1,0,0,1,-1,1
CC(C)Nc1nc(Cl)nc(N(C#N)CN2C(=O)c3ccccc3C2=O)n1,0,-2,-1,-1,14*,3
Cc1ccc2nc(SCC(=O)N3CCOCC3)[nH]c2c1,8,1,3,0,1,2
O=C(Cc1c(F)cccc1Cl)NCc1cccnc1,3,1,0,0,-2,5.6*
O=C(CSc1nnc(Cc2ccsc2)o1)c1ccccc1,3,x,0,0,7.8*,1
COc1ccc(/C=C/C(=O)NC(=S)Nc2ccccc2)cc1OC,-1,0,0,-1,-2,-2
O=C(C1=C[C@H](c2ccccc2)C[C@H](OCc2ccc(CO)cc2)O1)N1CCN(Cc2ccccc2)CC1,-1,0,-1,-2,0,0
Nc1ncnc2c1ncn2Cc1ccccc1,7,3,-1,-2,2,-1
c1ccc(C2Nc3ccccc3Oc3ccccc32)cc1 (centres undefined),0,0,0,-1,-4,-1
Nc1nc2ccccc2[nH]1,0,1,0,-1,2,-1
CC1C(O)=C(c2nc3ccccc3[nH]2)C(=N)N1c1ccccc1 (centres undefined),13*,2,0,-1,2,0
